We go through ten compounds from PubChem BioAssay AID651839 (Vanderbilt Specialized Chemistry Center, 2012).

Results with a measured potency or affinity are listed apart. Activity calls are given as the source filed them.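 The calls were made as follows: active = compounds whose mean inhibitory potency against the glutamate signal is under 30 µM; inactive = the rest.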

Chain of Metabotropic glutamate receptor 3 (Rattus norvegicus) (P31422 whole entry, looked up): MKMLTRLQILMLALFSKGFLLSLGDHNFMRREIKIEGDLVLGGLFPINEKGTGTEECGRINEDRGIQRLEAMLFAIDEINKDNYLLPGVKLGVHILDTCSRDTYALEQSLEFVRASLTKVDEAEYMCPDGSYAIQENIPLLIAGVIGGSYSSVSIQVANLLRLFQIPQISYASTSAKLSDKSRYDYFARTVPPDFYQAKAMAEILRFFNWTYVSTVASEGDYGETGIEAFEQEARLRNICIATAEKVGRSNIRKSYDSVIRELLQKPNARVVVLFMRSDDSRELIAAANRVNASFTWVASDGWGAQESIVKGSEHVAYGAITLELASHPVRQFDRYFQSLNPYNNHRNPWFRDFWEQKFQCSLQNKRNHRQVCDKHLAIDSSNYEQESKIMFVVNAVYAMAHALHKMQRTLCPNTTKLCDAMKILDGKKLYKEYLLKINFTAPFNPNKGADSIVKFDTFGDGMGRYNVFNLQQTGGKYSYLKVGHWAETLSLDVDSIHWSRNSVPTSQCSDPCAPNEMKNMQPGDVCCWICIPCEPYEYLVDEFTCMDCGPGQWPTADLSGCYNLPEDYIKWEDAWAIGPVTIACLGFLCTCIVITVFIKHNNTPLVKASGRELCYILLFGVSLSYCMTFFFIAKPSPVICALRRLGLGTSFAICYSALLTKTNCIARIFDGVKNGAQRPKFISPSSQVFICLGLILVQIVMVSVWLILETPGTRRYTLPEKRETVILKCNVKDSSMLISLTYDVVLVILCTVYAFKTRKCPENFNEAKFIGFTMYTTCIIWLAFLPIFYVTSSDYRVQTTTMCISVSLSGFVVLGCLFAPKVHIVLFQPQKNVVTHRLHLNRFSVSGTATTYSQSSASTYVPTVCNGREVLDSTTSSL

This test concerns the target Metabotropic glutamate receptor 3 (Rattus norvegicus) (UniProt P31422). Nature of the test: inhibition of rat mGlu3 glutamate signaling – HEK/GIRK cells, thallium flux, dose response (AID 651839). The settings on record: HEK293 GIRK rat mGlu3, thallium flux fluorescence; series mostly up to 30 µM; percent of glutamate max response: at the top concentration.
For the compound `COc1ccc(COc2ccc(C(=O)NCCC(C)(C)C)cc2)cc1`, the “percent of glutamate max response” value was 83.7 (inactive). Turning to `COc1ccc(COc2ccc(C(=O)N3CC[C@H](O)C3)cc2)cc1`, the “percent of glutamate max response” value was 91.9 (inactive). The result for `COc1ccc(C#Cc2ccc(C(=O)NCC(C)(C)O)cc2)c(F)c1` reads 82.2 (inactive); that for `COc1ccc(C#Cc2ccc(C(=O)NC(C)(C)CO)cc2)c(F)c1`, 90.1 (inactive); that for `COc1ccc(COc2ccc(C(=O)N3CCCC(OC)C3)cc2)cc1` (stereo not given), 83.7 (inactive). With `COc1ccc(COc2ccc(C(=O)N3CCC(CO)C3)cc2)cc1` (stereo not given), the “percent of glutamate max response” value is 88.3 (inactive). The result for `O=C(c1ccc2cc(-c3ccncc3)ccc2c1)N1CCCC(CO)C1` (stereo not given) reads 98.1 (inactive). To `COc1ccc(COc2ccc(C(=O)N3CC[C@@H](O)C3)cc2)cc1` belongs 86 (inactive); to `COc1ccc(C#Cc2ccc(C(=O)NCCC(C)(C)C)cc2)c(F)c1`, 95 (inactive); to `COc1ccc(COc2ccc(C(=O)N3CCC(OC)C3)cc2)cc1` (stereo not given), 93.4 (inactive).
